Activity calls are given as the source filed them.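 How the source made its calls: active means fitted half-maximal concentration AC50 at or below ten times the highest valid tested dose, with signal falling as DNA is displaced (actives reach about 34 µM in these data); inconclusive means flat fit at moderate signal loss, or poor fit quality; inactive means the rest, including signal rising instead of falling.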
assay: acridine orange-DNA binding displacement – biochemical, fluorescence polarization, cherry-picked samples, set 2, artefact control for KSHV LANA DNA-binding inhibitor project, dose response (AID 504727); settings: series mostly up to 35 µM; activity change, negative = DNA displacement: at the top concentration;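 on activity change, negative = DNA displacement: 0% = median of neutral control wells and -100% = mitoxantrone positive control wells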

Activity change, negative = DNA displacement, inactive:
CCOc1ccc(C(C)NC(=O)c2ccccc2OCc2c(C)noc2C)cc1OCC (stereo not drawn) 5.03%
C=C1c2cccc(O)c2C(O)=C2C(=O)[C@]3(O)C(O)=C(C(N)=O)C(=O)[C@@H](N(C)C)[C@@H]3[C@@H](O)[C@H]12 5.07%
O=C(c1ccc2c(c1)CCN2S(=O)(=O)c1ccccc1)N1CCN(c2ccc(F)cc2)CC1 1.62%
Clc1ccc(-c2nnc3sc(-c4ccc(Br)o4)nn23)cc1 3.69%
COc1cc(C(=O)O)cc(NC(=O)c2ccco2)c1OC -3.79%
CCN(CC)c1ccc2cc(S(=O)(=O)c3ccc(C)cc3)c(=O)oc2c1 -122%
N=C1/C(=C/c2ccc(-c3cccc(C(=O)O)c3)o2)C(=O)N=C2SC(CC(=O)N3CCOCC3)=NN12 6.55%
Cn1c(=O)oc2cc(S(=O)(=O)CCC(=O)N3CCN(c4ccccc4F)CC3)ccc21 -10%
CCOC(=O)CN1NC2(CCCCCC2)NC1=S 7.74%
CC(Sc1nc(-c2ccco2)nc2c1c(=O)n(C)c(=O)n2C)C(=O)O (stereo not drawn) -10.9%
CCN(CC)C(=S)SC1CCCCN(C(=O)c2ccccc2)C1=O (stereo not drawn) 2.83%
CC[C@H](C)[C@H](NC(N)=O)C(=O)Nc1ccc(NC(C)=O)cc1 6%
C=CCN1C(=O)/C(=c2\sc3nc(=O)c(Cc4ccccc4Cl)nn3c2=O)c2ccccc21 7.68%
Cc1ccc(OCC(=O)NC(=S)Nc2cccc(NC(=O)c3ccc(Cl)cc3Cl)c2)cc1 0.722%
Cn1c(=O)c2c(nc(SCC(=O)NCc3ccc4c(c3)OCO4)n2Cc2ccc(Cl)cc2)n(C)c1=O 5.28%
Brc1c(CSc2nncc3ccccc23)nc2ccccn12 1.8%
O=c1[nH]nc(CSCc2ccccc2Cl)[nH]1 4.01%
COc1cc(OC)cc(-c2c(-c3ccsc3)c3cc(Br)ccc3n2C)c1 2.88%
COc1cccc2c1NC(C(=O)O)C1CC=CC21 (stereo not drawn) 3.22%
CCN(CC(=O)NCc1cccs1)C(=O)c1ccc(S(=O)(=O)Nc2ccccc2C)cc1 0.528%
Cn1cc(C(=O)c2ccc(Cl)cc2Cl)cc1C(=O)N/N=C(\N)COc1ccccc1 0.996%
COc1ccc(/C=C/C(=O)NC(=S)Nc2ccc(S(N)(=O)=O)cc2)cc1 1.61%
COc1ccc(NC(=O)COC(=O)c2c(-c3ccccc3)noc2C)cc1 5.5%
COc1cc2c(cc1OC)CN(C(=O)c1ccc(S(=O)(=O)N3CCCC3)cc1)CC2 5.19%
COc1ccc(N(C(=O)c2ccc(Cl)cc2)C2=CC3CCC(C2)N3C)cc1 (stereo not drawn) 4.22%
COc1c2c(nc3occc13)C(CCC(C)(C)O)(OC)C(O)CC2 (stereo not drawn) 4.96%
CCCc1nc(SC)[nH]c(=O)c1C 0.206%
CC(C)N(C(=S)Nc1cccnc1)c1ccccc1 1.38%
CC1=NN(c2cccc(C(=O)O)c2)C(=O)/C1=C\C=C\c1ccco1 1.93%
COc1ccc(OCC(=O)N2CCN(c3cccc(C(F)(F)F)c3)CC2)cc1 4.78%
CN(C)CCCNC(=O)c1ccccc1Oc1ccccc1 -0.636%
O=C(c1coc(=O)c(Br)c1)N1CCCc2ccccc21 0.291%
NC(=S)N/N=C/c1ccc(-c2ccc([N+](=O)[O-])cc2)o1 16.8%
NNc1nc2sc3c(c2c(=O)n1C1CCCCC1)CCN(Cc1ccccc1)C3 3.94%

AC50, active:
Oc1ccc2nnc3c(Br)cnn3c2c1 8.34 µM
O=c1[nH]c2c(s1)C=Nc1ccccc1N2 6.39 µM
O=C(OCCN1C(=O)c2cccc3c(N4CCOCC4)ccc(c23)C1=O)c1ccc(Cl)cc1 18.5 µM
O=C(Cn1nc(Cc2ccncc2)c2ccccc2c1=O)N1CCN(C(=O)c2ccco2)CC1 4.26 µM
